A selection: hits, their analogues and other compounds. The true share with any hit is near 8.5%.
ALDH1A1 inh: inhibitors of human aldehyde dehydrogenase 1A1. P00352. Purified ALDH1A1, NADH fluorescence, propionaldehyde substrate. Potency, µM (doses to about 75.3 µM), inactives show at the top dose activity, negative = inhibition, hits mostly inhibitors. 220,000 compounds, 7.3% hits;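 note: potency is the fitted concentration of half-maximal effect; plate controls were no enzyme wells and a reference inhibitor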
Target sequence (P00352 whole entry, looked up): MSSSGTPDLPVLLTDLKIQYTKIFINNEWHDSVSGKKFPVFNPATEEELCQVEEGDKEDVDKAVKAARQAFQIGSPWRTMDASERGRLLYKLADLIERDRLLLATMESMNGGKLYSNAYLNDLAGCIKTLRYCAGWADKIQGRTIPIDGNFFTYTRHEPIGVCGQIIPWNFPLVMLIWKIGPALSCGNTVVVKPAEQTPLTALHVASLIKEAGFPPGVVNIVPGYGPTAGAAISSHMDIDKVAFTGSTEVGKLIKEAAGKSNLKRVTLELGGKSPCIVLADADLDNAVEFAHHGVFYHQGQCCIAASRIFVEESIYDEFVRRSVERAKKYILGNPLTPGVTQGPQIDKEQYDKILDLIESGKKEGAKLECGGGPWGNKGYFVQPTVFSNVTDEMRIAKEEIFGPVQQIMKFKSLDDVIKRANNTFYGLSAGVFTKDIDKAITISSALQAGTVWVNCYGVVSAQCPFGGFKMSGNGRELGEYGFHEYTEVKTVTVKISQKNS
FBPA coupling cs: coupling enzyme interference in Giardia aldolase counter-screen; coupling enzyme system counterscreen, AmpLite Red fluorescence; activity change, negative = inhibition, % at 58.2 µM, hits read low; 290,000 compounds, 0.67% hits; in the data active = activity change below about -30%
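Counterscreen of the coupled detection system alone, without aldolase: glyceraldehyde-3-phosphate coupling enzymes plus AmpLite Red readout. Compounds at 57.5 uM final, 10 min RT preincubation, 20 min RT reaction, fluorescence 525/598 nm.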
Sfp PPTase inh: Sfp phosphopantetheinyl transferase inhibition; 310,000 compounds, 3.5% hits; AID 1490; Q9F4F7; Biochemical Sfp PPTase activity, qHTS; Potency, µM, without a hit: largest response in the series, negative = inhibition, hits mostly inhibitors; active = well fitted curve in the direction sought with a large enough effect; inconclusive = small, poorly fitted or top-dose-only effect, or another doubt; inactive = no such curve, though single readings can be large; an effect the other way counts as inactive or inconclusive;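 note: the enzyme is Sfp with the accession as filed and its product quenches rhodamine fluorescence; potency is the fitted concentration of half-maximal effect; 0% = enzyme reaction without inhibitor and -100% = no enzyme wells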
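Sfp 15 nM + cpd, 15 min RT; start w/ rhodamine-CoA 5 uM, BHQ-2-YbbR 12.5 uM (final); 50 mM Hepes pH 7.6, 10 mM MgCl2, 0.01% NP-40, 0.01% BSA; read 525/598 nm at 0 and 30 min.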
RGS12 GoLoco inh: RGS12 GoLoco-Gai1 interaction inhibition. P63096. Gai1:RGS12 GoLoco peptide FP, rhodamine, 10 min. Potency, µM (series often up to 61.6 µM), inactives show top-dose activity, negative = inhibition, usual class: inhibitors. 230,000 compounds, 0.44% hits; active = well fitted inhibition curve with a large enough effect, not every such curve was filed as active; inactive = no such curve, though single readings can be large or run the other way; note: potency is the fitted concentration of half-maximal effect; nearly all actives have a fitted effect of over 30% in size
NPSR antag: antagonists of human neuropeptide S receptor cAMP signaling | Q6W5P4 | CHO-NPSR cells, cAMP TR-FRET, antagonist mode | Potency, µM (series often up to 38.3 µM), for the others: top-dose activity change, negative = inhibition, hits mostly inhibitors | 220,000 compounds, 1% hits; active = well fitted curve in the direction sought with a large enough effect; inconclusive = small, poorly fitted or top-dose-only effect, or another doubt; inactive = no such curve, though single readings can be large; an effect the other way counts as inactive or inconclusive; note: potency is the fitted concentration of half-maximal effect; nearly all actives have a fitted effect of over 50% in size
KDM4E inh: inhibitors of human JMJD2E histone demethylase; B2RXH2; JMJD2E catalytic domain, FDH-coupled NADH fluorescence (FDH is formaldehyde dehydrogenase); Potency, µM (series often up to 57.1 µM), for the others: top-dose activity change, negative = inhibition, actives largely listed as inhibitors; 230,000 compounds, 1.6% hits; AID 2147;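 note: potency is the fitted concentration of half-maximal effect; 0% = wells with enzyme and -100% = buffer wells without enzyme; nearly all actives have a fitted effect of over 50% in size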
* hit, by the source's call; [ ] = remark or other dose. Unless noted, calls come from the whole dose curve; as a rule, active = well fitted inhibition curve with a large enough effect (not every such curve was filed as active); inconclusive = small, poorly fitted or top-dose-only effect, or another doubt; inactive = no such curve, though single readings can be large or run the other way. Unless noted, % is set by controls: 0 for no effect and ±100 for the full control effect.

`Cc1ccccc1CN1CCSc2sccc2C1=O` gave ALDH1A1 inh 6%, FBPA coupling cs -4, Sfp PPTase inh 1%, RGS12 GoLoco inh 4%, NPSR antag -12% and KDM4E inh -1%.
O=C(CSc1ncnc2ccccc12)c1ccco1 was read as ALDH1A1 inh 11µM*, FBPA coupling cs 1, Sfp PPTase inh 20µM*, RGS12 GoLoco inh 12%, NPSR antag -2% and KDM4E inh -29%.
CCCN1CCN(C(=O)c2oc3c(Cl)cccc3c2C)CC1 was read as FBPA coupling cs 1 and Sfp PPTase inh 9%.
O=C1NCC2=C1C(c1ccccc1)Nc1ccccc1N2 (configuration not stated) was read as ALDH1A1 inh -1%, FBPA coupling cs -41*, Sfp PPTase inh -9%, RGS12 GoLoco inh 16%, NPSR antag -9%[46.1 µM] and KDM4E inh inconclusive.
For CC(=O)c1sc(NC(=O)COc2ccc(Cl)cc2C)nc1C the results were FBPA coupling cs 4, Sfp PPTase inh 9%, RGS12 GoLoco inh 8%, NPSR antag 8%[7.67 µM] and KDM4E inh 2%.
`CC(C)[C@H](NC(=O)c1ccco1)C(=O)OCC(=O)N1CC(=O)Nc2ccccc21` gave ALDH1A1 inh 14µM*, FBPA coupling cs 0, Sfp PPTase inh 7%, RGS12 GoLoco inh 11%, NPSR antag 19% and KDM4E inh -2%.
Screening COc1cccc(-c2[nH]nc3c2C(c2ccsc2)C(C#N)=C(N)O3)c1 (configuration not stated) returned ALDH1A1 inh -5%, FBPA coupling cs -12, Sfp PPTase inh 6%, RGS12 GoLoco inh -1%, NPSR antag -21%[46.1 µM] and KDM4E inh -29%.
Cc1ccc2nc(SCC(=O)NCc3ccco3)c(C)cc2c1 was read as ALDH1A1 inh 16µM*, FBPA coupling cs 6, Sfp PPTase inh -15%, RGS12 GoLoco inh 3%, NPSR antag 10% and KDM4E inh -23%.
`CCN1CCc2c(sc(NC(=S)NC(=O)c3ccc(Cl)cc3)c2C(N)=O)C1` gave ALDH1A1 inh 10µM*, FBPA coupling cs -6, Sfp PPTase inh 16µM*, RGS12 GoLoco inh 11%, NPSR antag inconclusive and KDM4E inh 0%.
N#CCC(=O)N/N=C/c1c(-c2ccccc2)n(-c2ccccc2)c2ccccc12 was read as FBPA coupling cs 3 and Sfp PPTase inh 56µM*.
Screening CC1CCCC(=C\c2ccccc2)/C1=N/O (configuration not stated) returned ALDH1A1 inh -8%, FBPA coupling cs 2, Sfp PPTase inh 3%, RGS12 GoLoco inh 5%, NPSR antag 21% and KDM4E inh 0%.
For c1coc(-c2nc3nc4ccccc4nc3n2CC2CCCO2)c1 (configuration not stated) the results were ALDH1A1 inh inconclusive, FBPA coupling cs -23, Sfp PPTase inh 79µM*, RGS12 GoLoco inh 43%, NPSR antag -10%[46.1 µM] and KDM4E inh inconclusive.
CCn1c(SCc2cccc(F)c2)nc2c(c1=O)SCC2 was read as ALDH1A1 inh 14µM*, FBPA coupling cs 6, Sfp PPTase inh -6%, RGS12 GoLoco inh 14%, NPSR antag -28% and KDM4E inh -6%.
O=C(c1ccccc1Cl)N1N=C(c2cccs2)CC1c1cccc(O)c1 (configuration not stated) was read as Sfp PPTase inh 5%.
Screening Cc1ccc(/C=C/C(=O)Nc2cccc3ncccc23)o1 returned ALDH1A1 inh inconclusive, FBPA coupling cs -12, Sfp PPTase inh 20µM*, RGS12 GoLoco inh -17%, NPSR antag -9%[46.1 µM] and KDM4E inh -15%.
`O=[N+]([O-])c1ccc(/C=C/c2ccncc2)cc1` gave FBPA coupling cs 0, Sfp PPTase inh 14%, RGS12 GoLoco inh -3%, NPSR antag 4% and KDM4E inh 4%.
COc1ccccc1-n1cnnc1SCC(=O)c1c[nH]c2ccccc12 was read as ALDH1A1 inh 10µM*, FBPA coupling cs 1, Sfp PPTase inh -9%, RGS12 GoLoco inh 8%, NPSR antag 10% and KDM4E inh -7%.
For COc1ccccc1CNC(=O)CN(C)S(=O)(=O)c1ccc2c(c1)n(C)c(=O)c(=O)n2C the results were Sfp PPTase inh 17%.
`CCc1nnc(NC(=O)c2cc(-c3ccncc3)nc3ccccc23)s1` gave ALDH1A1 inh 5%, FBPA coupling cs 4, Sfp PPTase inh 9%, RGS12 GoLoco inh -31%, NPSR antag 28% and KDM4E inh -1%.
`S=P(N1CC1)(N1CC1)N1CC1` gave ALDH1A1 inh -4%, FBPA coupling cs 1, Sfp PPTase inh 14%, RGS12 GoLoco inh 8% and KDM4E inh -4%.
Cc1ccc(NC(=O)Cn2c(O)c(N=NC(=O)c3cc([N+](=O)[O-])ccc3O)c3ccccc32)cc1 was read as FBPA coupling cs 4, Sfp PPTase inh 14%, RGS12 GoLoco inh 11%, NPSR antag 3% and KDM4E inh 0%.
For CCOc1ccc(-c2cc(C(=O)OC)[nH]n2)cc1 the results were ALDH1A1 inh -2%, FBPA coupling cs 1, Sfp PPTase inh -5%, RGS12 GoLoco inh 15%, NPSR antag 7% and KDM4E inh 0%.
For COc1ccc(C(C2C(=O)CC(C)(C)CC2=O)C2C(=O)CC(C)(C)CC2=O)cc1 the results were FBPA coupling cs 3, Sfp PPTase inh 25µM*, RGS12 GoLoco inh 8%, NPSR antag 34% and KDM4E inh -22%.
Screening CC(=O)Nc1ccc(-c2csc(NC(=O)Cc3ccccc3F)n2)cc1 returned FBPA coupling cs -10 and Sfp PPTase inh 3%.
`CC1(C)S[C@@H]2[C@H](NC(=O)[C@@H](N)c3ccc(O)cc3)C(=O)N2[C@H]1C(=O)O` gave ALDH1A1 inh -12%[20.9 µM], FBPA coupling cs 1, Sfp PPTase inh 10%, RGS12 GoLoco inh 5%[21.6 µM] and KDM4E inh inconclusive.
Screening Cc1nc(SCC(=O)NC(=O)NC(C)(C)C)nc(C)c1C returned FBPA coupling cs 0, Sfp PPTase inh 11%, RGS12 GoLoco inh 0%, NPSR antag 13% and KDM4E inh -3%.
Screening CC(=O)NC1C(Oc2ccccc2C)OC2COC(c3ccco3)OC2C1O (configuration not stated) returned ALDH1A1 inh 5%, FBPA coupling cs -2, Sfp PPTase inh 4%, RGS12 GoLoco inh 7%, NPSR antag 29% and KDM4E inh 2%.
`N#Cc1ccccc1S(=O)(=O)N1CCN(C(=O)C2CCCC2)CC1` gave FBPA coupling cs 2 and Sfp PPTase inh 20%.
CC(=O)Nc1ccc2c(c1)ncn2C was read as ALDH1A1 inh 35µM*, FBPA coupling cs 0, Sfp PPTase inh 10%, RGS12 GoLoco inh -6%, NPSR antag -3%[46.1 µM] and KDM4E inh 8%.

High-throughput results (PubChem BioAssay)
